# According to PubChem BioAssay (NCATS):
# Values joined by “and” are separate entries in the source; they are usually repeats but may differ in a detail not shown here. Equal values may be shown once. Unmarked numbers belong to inactive results. Results filed as inconclusive are left out. Where a call stands in place of a potency, no number is given. Some structures have more than one record in an assay (separate samples or runs), and their calls can disagree. Active and inactive are the calls of the source. Unless noted, calls follow the shape of the dose curve; as a rule, active = well fitted curve in the direction sought with a large enough effect; inconclusive = small, poorly fitted or top-dose-only effect, or another doubt; inactive = no such curve, though single readings can be large; an effect the other way counts as inactive or inconclusive.
# What was measured:
# PA-1 = experiment: Primary qHTS to identify gynecologic anti-cancer compounds using libraries of approved drugs and bioactive compounds (AID 1345084); conditions: Gynecologic cancer cell panel viability, ATPlite luminescence, 48 h; series mostly up to 57.5 µM; also: nearly all actives have a fitted effect of over 55% in size; also: potency is read from the fitted curve at half-maximal effect
# Summary of the method: (§1)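 48 h compound exposure at 37 C, 5% CO2; five-point qHTS. ATPlite luminescence readout of cell ATP.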
# Tov-21-G = experiment: as above; conditions: Gynecologic cancer cell panel viability, ATPlite luminescence, 48 h; series mostly up to 57.5 µM
# Summary of the method: as §1
# [1] = Drug repurposing screens with cells derived from glioblastoma tumor samples (AID 1345199); conditions: GBM patient neurospheres viability, ATP luminescence, 48 h; also: nearly all actives have a fitted effect of over 40% in size; also: potency is read from the fitted curve at half-maximal effect
# Summary of the method: (§2)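 Primary testing used CD133+ neurospheres from four GBM patients, seven concentrations, 48 h exposure and ATP-based viability; confirmation added three slower-growing patient lines.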
# astro = experiment: as above; conditions: viability, ATP luminescence, 48 h; series mostly up to 45.9 µM
# Summary of the method: as §2
# Tov112D = experiment: Primary qHTS to identify gynecologic anti-cancer compounds using libraries of approved drugs and bioactive compounds (AID 1345084); conditions: Gynecologic cancer cell panel viability, ATPlite luminescence, 48 h; series mostly up to 57.5 µM; also: nearly all actives have a fitted effect of over 55% in size; also: potency is read from the fitted curve at half-maximal effect
# Summary of the method: as §1
# [2] = molecular target: Nuclear receptor subfamily 1 group I member 2 (Rattus norvegicus) (UniProt Q9R1A7); experiment: qHTS assay for small molecule activators of the rat pregnane X receptor (rPXR) signaling pathway (AID 651751; call rule not given here); conditions: rPXR reporter cells, luciferase (One-Glo), 24 h
# Nuclear receptor subfamily 1 group I member 2 (Rattus norvegicus), sequence (Q9R1A7 whole entry, looked up): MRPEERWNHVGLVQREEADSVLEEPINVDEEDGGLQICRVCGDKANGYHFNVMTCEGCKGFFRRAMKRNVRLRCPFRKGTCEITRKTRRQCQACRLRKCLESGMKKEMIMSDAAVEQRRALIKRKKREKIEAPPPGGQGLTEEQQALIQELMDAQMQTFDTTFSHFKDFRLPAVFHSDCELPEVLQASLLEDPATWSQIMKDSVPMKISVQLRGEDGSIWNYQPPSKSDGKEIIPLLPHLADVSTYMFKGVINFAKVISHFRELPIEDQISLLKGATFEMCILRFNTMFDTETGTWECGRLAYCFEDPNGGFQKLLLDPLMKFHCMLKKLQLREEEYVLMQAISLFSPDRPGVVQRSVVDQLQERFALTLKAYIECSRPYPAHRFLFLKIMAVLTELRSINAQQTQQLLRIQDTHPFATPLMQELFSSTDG
# SKOV3 = experiment: Primary qHTS to identify gynecologic anti-cancer compounds using libraries of approved drugs and bioactive compounds (AID 1345084); conditions: Gynecologic cancer cell panel viability, ATPlite luminescence, 48 h; series mostly up to 57.5 µM; also: nearly all actives have a fitted effect of over 55% in size; also: potency is read from the fitted curve at half-maximal effect
# Summary of the method: as §1
# [3] = qHTS assay to identify inhibitors of the type 1 interferon - major histocompatibility complex class I in skeletal muscle: Counter screen cell viability and HiBit confirmation (AID 1347412); conditions: iHSKM muscle cells + IFN-b, HiBiT or CellTiter-Glo, 24 h; HiBiT; also: potency is read from the fitted curve at half-maximal effect; nearly all actives have a fitted effect of over 60% in size
# Summary of the method: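 After 24 h with human IFN-beta (4 ng/ml) and compound titrations (top 46 uM final, 1:3, 12 points), HLA-B HiBit myoblasts were lysed for either Nano-Glo HiBiT luminescence or CellTiter Glo viability on paired plates.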
# [4] = qHTS assay for small molecule activators of the human pregnane X receptor (PXR) signaling pathway (AID 720659; call rule not given here); conditions: DPX-2 HepG2 CYP3A4-luciferase, 24 h; series mostly up to 92.3 µM
# [5] = at 91.6 µM (top of the series), tumour line B
# [6] = at 45.9 µM (top of the series), tumour line B
# [7] = at 45.9 µM (top of the series), tumour line D
# [8] = at 91.6 µM (top of the series), tumour line D
# [9] = at 108 µM (top of the series), tumour line B
# [10] = at 46 µM (top of the series), tumour line A
smiles,measurement,setting,value
NC1(c2ccccc2)CCCCC1,Potency,PA-1,inactive
same,Potency,Tov-21-G,inactive
same,"activity, negative = cell killing",[1]; [5],-7.4%
same,Potency,[1]; tumour line A,63.1 µM (active)
same,Potency,astro,inactive
Clc1ccc(C(OCCN2CCCCC2)c2ccccc2)cc1 (stereo not drawn),Potency,Tov-21-G,inactive
same,Potency,Tov112D,inactive
same,Potency,[1]; tumour line A,3.55 µM (active)
same,Potency,[1]; tumour line B,10 µM (active)
same,Potency,[1]; tumour line D,7.08 µM (active)
same,Potency,astro,inactive
N#Cc1nn(-c2c(Cl)cc(C(F)(F)F)cc2Cl)c(N)c1S(=O)C(F)(F)F (stereo not drawn),Potency,PA-1,inactive
same,Potency,Tov-21-G,inactive
same,Potency,Tov112D,inactive
same,"activity, negative = cell killing",[1]; [6],-25.5%
same,max response,[2],-15%
CCN(CC)Cc1nccn1-c1ccc([N+](=O)[O-])cc1C(=O)c1ccccc1Cl,Potency,SKOV3,inactive
same,Potency,Tov-21-G,inactive
same,Potency,Tov112D,inactive
same,"activity, negative = cell killing",[1]; [6],-21%
same,"activity, negative = cell killing",[1]; [7],-13.7%
same,Potency,[1]; tumour line A,31.6 µM (active)
C[C@@H]1O[C@@H](O[C@@H]2C=C3CC[C@@H]4[C@H](CC[C@]5(C)[C@@H](c6ccc(=O)oc6)CC[C@]45O)[C@@]3(C)CC2)[C@H](O)[C@H](O)[C@H]1O,Potency,astro,0.0282 µM (active)
same,Potency,[3],0.0125 µM (active)
CC[C@H]1C[C@H]2[C@@H]3CCC4=CC(=O)CC[C@@H]4[C@H]3CC[C@]2(C)[C@H]1O,Potency,Tov-21-G,inactive
same,Potency,Tov112D,inactive
same,Potency,[1]; tumour line A,10 µM (active)
Cc1nnc2n1-c1sc(CCc3ccc(CC(C)C)cc3)cc1C(c1ccccc1Cl)=NC2C (stereo not drawn),Potency,Tov112D,inactive
COc1ccc2c(C(=O)c3ccc(Cl)cc3)c(C)n(CC(=O)O)c2c1,"activity, negative = cell killing",[1]; [6],-15.8%
same,"activity, negative = cell killing",[1]; [7],-19.1%
CCCN(CCC)CCc1c[nH]c2ccccc12,Potency,Tov-21-G,inactive
same,Potency,Tov112D,inactive
same,"activity, negative = cell killing",[1]; [5],-11.3%
same,"activity, negative = cell killing",[1]; [8],-14%
same,Potency,[1]; tumour line A,25.1 µM (active)
CC(=O)OC1(c2ccccc2)CCN(CCc2ccccc2)CC1,Potency,PA-1,inactive
same,Potency,Tov-21-G,inactive
same,Potency,Tov112D,inactive
same,Potency,astro,inactive
C[C@H](N)[C@H](O)c1ccc(O)c(O)c1,Potency,SKOV3,25.1 µM (active)
same,"activity, negative = cell killing",[1]; [6],-8.55%
same,"activity, negative = cell killing",[1]; [7],-15.2%
same,Potency,astro,inactive
CN1C(=O)[C@@H](NC(=O)c2cc3ccccc3[nH]2)N=C(c2ccccc2)c2ccccc21,Potency,PA-1,inactive
same,Potency,Tov-21-G,inactive
same,Potency,Tov112D,inactive
same,"activity, negative = cell killing",[1]; [6],8.15%
same,"activity, negative = cell killing",[1]; [7],-1.15%
same,Potency,astro,inactive
C=CCOC(Cn1ccnc1)c1ccc(Cl)cc1Cl (stereo not drawn),Potency,Tov-21-G,inactive
same,Potency,Tov112D,inactive
same,"activity, negative = cell killing",[1]; [6],-23.6%
same,"activity, negative = cell killing",[1]; [7],-33.6%
same,Potency,[1]; tumour line A,20 µM (active)
COc1ccc(OC)c(CC(C)N)c1 (stereo not drawn),Potency,PA-1,inactive
same,Potency,Tov-21-G,inactive
same,Potency,Tov112D,inactive
same,"activity, negative = cell killing",[1]; [9],-6.52%
same,"activity, negative = cell killing","[1]; at 108 µM (top of the series), tumour line D",-16.6%
same,Potency,astro,inactive
Oc1ccc2[nH]cc(CCCCN3CC=C(c4ccccc4)CC3)c2c1,Potency,SKOV3,inactive
same,Potency,Tov-21-G,inactive
same,Potency,Tov112D,inactive
CC[C@H]1C[C@@H]2C[C@H]3c4[nH]c5ccc(OC)cc5c4CCN(C2)[C@@H]13,Potency,SKOV3,inactive
same,Potency,Tov-21-G,inactive
same,Potency,Tov112D,inactive
CN(C)C(=S)SSC(=S)N(C)C,Potency,SKOV3,1.58 µM (active)
same,Potency,Tov112D,12.6 µM (active)
same,Potency,[1]; tumour line A,35.5 µM (active)
same,Potency,[1]; tumour line B,35.5 µM (active)
c1ccc2c(c1)Sc1ccccc1N2CC1CN2CCC1CC2 (stereo not drawn),Potency,SKOV3,28.2 µM (active)
CCCCCCCCC(=O)NCc1ccc(O)c(OC)c1,Potency,Tov-21-G,inactive
same,"activity, negative = cell killing",[1]; [6],-1.62%
same,"activity, negative = cell killing",[1]; [7],-6.9%
same,Potency,[1]; tumour line A,12.6 µM (active)
same,max response,[2],2.01%
same,outcome,[4],inactive
O=C(O)CCCCCCNC1c2ccccc2CCc2ccccc21,Potency,PA-1,inactive
same,Potency,Tov-21-G,inactive
same,Potency,Tov112D,inactive
same,"activity, negative = cell killing",[1]; [6],2.2%
same,"activity, negative = cell killing",[1]; [7],-6.72%
same,Potency,astro,inactive
O=C(N[C@@H]1N=C(c2ccccc2F)c2cccc3c2N(CC3)C1=O)c1cc2ccccc2[nH]1,"activity, negative = cell killing",[1]; [6],-3.52%
same,"activity, negative = cell killing",[1]; [7],-3.25%
O=C(NC(=O)c1c(F)cccc1F)Nc1cc(Cl)c(OC(F)(F)C(F)C(F)(F)F)cc1Cl (stereo not drawn),Potency,PA-1,inactive
same,Potency,Tov-21-G,inactive
same,Potency,Tov112D,inactive
same,"activity, negative = cell killing",[1]; [6],-8.74%
same,"activity, negative = cell killing",[1]; [7],-27.5%
same,Potency,[1]; tumour line A,7.94 µM (active)
same,Potency,astro,inactive
same,max response,[2],0.749%
C[C@H]1C(=O)O[C@@H]2CCN3CC=C(COC(=O)[C@](C)(O)[C@]1(C)O)[C@H]23,Potency,PA-1,inactive
same,Potency,Tov-21-G,inactive
same,Potency,Tov112D,inactive
same,"activity, negative = cell killing",[1]; [6],-12.9%
same,"activity, negative = cell killing",[1]; [7],-22.3%
same,"activity, negative = cell killing",[1]; [10],-27.9%
same,max response,[2],0.678%
same,outcome,[4],inactive
CC[n+]1c(-c2ccccc2)c2cc(N)ccc2c2ccc(N)cc21,Potency,PA-1,1.26 µM (active)
same,Potency,Tov-21-G,15.8 µM (active)
same,Potency,Tov112D,1.41 µM (active)
same,max response,[2],-4.84%
same,outcome,[4],inactive
C[C@]12Cc3nonc3C[C@@H]1CC[C@@H]1[C@@H]2CC[C@@]2(C)[C@H]1CC[C@]2(C)O,Potency,SKOV3,inactive
same,Potency,Tov-21-G,inactive
same,Potency,Tov112D,inactive
same,"activity, negative = cell killing",[1]; [6],-26.1%
same,Potency,[1]; tumour line A,12.6 µM (active)
COc1cc(CC(C)N)c(OC)cc1Br (stereo not drawn),Potency,Tov112D,inactive
same,"activity, negative = cell killing",[1]; [6],-9.73%
same,"activity, negative = cell killing",[1]; [9],-15.6%
same,Potency,[1]; tumour line A,35.5 µM (active) and 12.6 µM (active)
Clc1ccc(CO/N=C(\Cn2ccnc2)c2ccc(Cl)cc2Cl)c(Cl)c1,Potency,SKOV3,inactive
same,Potency,Tov-21-G,inactive
same,Potency,Tov112D,inactive
same,Potency,[1]; tumour line A,2.82 µM (active)
same,Potency,[1]; tumour line D,11.2 µM (active)
CCCCCCCCCCCC[N+](C)(C)CCOc1ccccc1,Potency,[1]; tumour line A,12.6 µM (active)
same,Potency,[1]; tumour line B,15.8 µM (active)
same,Potency,[1]; tumour line D,11.2 µM (active)
same,Potency,astro,20 µM (active)
same,max response,[2],-13.8%
CCC(OC(C)=O)C(CC(C)NC)(c1ccccc1)c1ccccc1 (stereo not drawn),Potency,Tov-21-G,inactive
COc1ccc2c3c1O[C@H]1[C@@H](O)C=C[C@H]4[C@@H](C2)N(C)CC[C@@]341,"activity, negative = cell killing",[1]; [5],-11%
same,"activity, negative = cell killing",[1]; [8],-4.9%
same,Potency,[1]; tumour line A,44.7 µM (active)
same,Potency,astro,inactive
CN1C(=O)CN=C(c2ccccc2)c2cc(Cl)ccc21,Potency,PA-1,inactive
same,Potency,Tov-21-G,inactive
same,Potency,Tov112D,inactive
same,"activity, negative = cell killing",[1]; [6],-4.05%
same,"activity, negative = cell killing",[1]; [7],-1.05%
same,Potency,astro,inactive
CC[C@H](O)C(C[C@H](C)N(C)C)(c1ccccc1)c1ccccc1,Potency,PA-1,inactive
same,Potency,Tov-21-G,inactive
same,"activity, negative = cell killing",[1]; [9],-29.7%
same,Potency,[1]; tumour line A,44.7 µM (active)
same,Potency,[1]; tumour line D,70.8 µM (active)
CCN(Cc1ccc(Cl)nc1)/C(=C/[N+](=O)[O-])NC,Potency,PA-1,inactive
same,Potency,Tov-21-G,inactive
same,Potency,Tov112D,inactive
same,"activity, negative = cell killing",[1]; [6],-9.68%
same,"activity, negative = cell killing",[1]; [7],-5.99%
same,Potency,astro,inactive
CCOC(=O)NC(C)(C)Cc1ccc(Cl)cc1,Potency,PA-1,inactive
same,Potency,Tov-21-G,inactive
same,Potency,Tov112D,inactive
same,"activity, negative = cell killing",[1]; [6],0.659%
same,"activity, negative = cell killing",[1]; [7],-16.7%
same,Potency,astro,inactive
COc1cc(CC(C)N)cc2c1OCO2 (stereo not drawn),Potency,PA-1,inactive
same,Potency,Tov-21-G,inactive
same,Potency,Tov112D,inactive
same,"activity, negative = cell killing",[1]; [9],-12.8%
same,Potency,[1]; tumour line A,35.5 µM (active)
same,Potency,astro,inactive
CC(CC(C#N)(c1ccccc1)c1ccccc1)N(C)C (stereo not drawn),Potency,PA-1,inactive
same,Potency,Tov-21-G,inactive
same,Potency,Tov112D,inactive
same,Potency,astro,inactive
CC[C@]1(O)CC[C@H]2[C@@H]3CCC4=CCCC[C@@H]4[C@H]3CC[C@@]21C,"activity, negative = cell killing",[1]; [6],-25.8%
same,Potency,[1]; tumour line A,10 µM (active)
CN1[C@@H]2CC[C@H]1CC(OC(=O)c1cc(Cl)cc(Cl)c1)C2 (stereo partly drawn),Potency,SKOV3,inactive
same,Potency,Tov-21-G,inactive
same,Potency,Tov112D,inactive
same,Potency,astro,inactive
CN1C(=O)CN=C(c2ccccc2)c2cc([N+](=O)[O-])ccc21,Potency,PA-1,inactive
same,Potency,Tov-21-G,inactive
same,Potency,Tov112D,inactive
same,"activity, negative = cell killing",[1]; [6],1.05%
same,"activity, negative = cell killing",[1]; [7],-22.1%
same,"activity, negative = cell killing",[1]; [10],-31.9%
same,Potency,astro,inactive
CCC1(c2cnc[nH]2)Cc2ccccc2C1,"activity, negative = cell killing",[1]; [7],-24.8%
same,Potency,astro,inactive
